Sampled rows, rich in hits. Any-hit rate of the full collection: about 3.5%.
mHTT-CaM PPI inh = mHTT-calmodulin interaction abrogation; 3.6% of 190,000 active; inhibition, % at 15 µM; P42858; AlphaScreen His-mHTT/GST-CaM binding, luminescence;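 also: 0% = both proteins with DMSO and 100% = one protein alone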
Pf apPOL block = Pf-apPOL DNA polymerase inhibition; Recombinant Pf-apPOL, molecular beacon fluorescence, 1.5 h; inhibition, % at 10 µM; 0.25% of 210,000 active; AID 1794808
* = called active by the depositor; . = no result shown; ! = a repeat was not active. Rule as the data show it: active = inhibition above about 50%; inactive = the rest.

SMILES | mHTT-CaM PPI inh | Pf apPOL block
COc1cc(O)c(CN(C)C)c2oc(-c3ccccc3)cc(=O)c12 | 1.4 | -2.9
COc1ccccc1C(=O)ON=C(N)c1cccc(C(F)(F)F)c1 | . | 4.1
O=C(NC1CCCCCC1)c1cccc(-c2cnc(N3CCCC3)nc2)c1 | -5.5 | 4.7
Cc1c(C)n(CC(O)CNc2ccc(I)cc2)c2ccccc12 (configuration not stated) | 99.0* | 4.7
COc1cc(/C=C2\C(=O)NN(c3ccc(Cl)c(Cl)c3)C2=O)cc([N+](=O)[O-])c1O | 49.0 | -6.5
NC(=O)CSc1cccc2cccnc12 | 82.8* | -2.8
O=C(O)c1ncnc2nc[nH]c12 | 99.1* | .
COc1cc2c(cc1NC(=O)c1ccc(S(=O)(=O)N(C)C)cc1)oc1ccccc12 | -4.7 | -5.9
CC1=NN(c2nc3ccccc3s2)C(=O)C1 | 93.7* | -6.7
CCOC(=O)Oc1ccc2c(=O)c(Oc3ccccc3Cl)coc2c1 | 28.0 | -3.0
Cc1ccc(C)c(N=C2C(=O)Nc3ccc(Br)cc32)c1 | 11.0 | -5.7
COC(=O)Oc1ccc2c(=O)c(-c3ccccc3Cl)coc2c1 | 61.0*! | -3.7
COc1ccc(C)cc1-n1cnc2cc(C(=O)NC3CCCCC3C)ccc21 (configuration not stated) | 66.0* | -2.4
CC1CCN(C(=O)C2CCc3sc(C(=O)N4CCCCCC4)cc3C2)CC1 (configuration not stated) | 11.2 | 2.1
Cc1ccc(-n2nc3c(c2NC(=O)c2cccc([N+](=O)[O-])c2)CSC3)c(C)c1 | 0.0 | -5.1
COc1cccc(CNC(=O)c2cc3c(n2C)CCN(Cc2cccc(OC)c2)C3)c1 | 59.2* | -4.3
Cc1ccc(NC(=O)C2CC(=O)N(CCc3c[nH]c4ccc(F)cc34)C2)cc1C (configuration not stated) | 26.7 | -4.2
COc1cc(/C=C2\NC(=O)NC2=O)ccc1OCc1ccccc1F | -2.0 | -1.8
COc1ccccc1-n1cc(-c2ccccc2)nc1SCC(=O)Nc1ccc(F)cc1 | 57.0* | 1.4
COc1ccc(/C(C#N)=C/c2cc3c(cc2[N+](=O)[O-])OCO3)cc1OC | 0.8 | 4.1
CC1C(=O)N(Cc2cn(Cc3ccco3)nn2)CCS(=O)(=O)N1Cc1ccc(-c2ccc(F)cc2Cl)cc1 (configuration not stated) | 81.0* | 4.4
COc1cc(/C=C/c2ccc3cccc(O)c3n2)c(Cl)cc1O | 63.2* | -5.5
O=C(Cc1ccc([N+](=O)[O-])cc1)Nc1ccc2c(c1)OCO2 | 2.4 | -5.5
CCN1CCN(C2CCC(c3ccccc3)CC2)CC1 (configuration not stated) | 0.7 | 4.6
COc1cc(/C=C2\C(=O)NC(=O)N(c3cccc(C)c3)C2=O)cc(I)c1O | 14.0 | -1.8
SMILES | mHTT-CaM PPI inh | Pf apPOL block
COc1ccc(OC)c(C2N(c3cc(C)on3)C(=O)C3CCCN32)c1 (configuration not stated) | -0.1 | -2.6
CCOC(=O)c1c(-c2ccccc2)oc2c1cc(OC(=O)c1ccccc1OC)c1ccccc12 | -8.4 | 2.2
Cc1cccc(CNc2ccc3c(c2)OCO3)c1 | 100.5* | 3.2
CCOc1ccccc1C(=O)N1CCC(N2CCN(CC)C2=O)CC1 | 8.8 | -0.9
Cc1sc(NC(=O)c2ccco2)c(C(c2cccnc2)N2CCN(c3ccccc3)CC2)c1C (configuration not stated) | 18.0 | 11.8
O=[N+]([O-])c1cc(Cl)ccc1NCCCNS(=O)(=O)c1ccccc1 | 53.0* | -1.1
COc1cc(C=Nc2ccc(O)c(-c3nc4ccccc4s3)c2)ccc1O | 79.0* | 1.7
Cc1ccc(S(=O)(=O)N2CCCC(C)(C(=O)NCc3ccc(F)cc3)C2)cc1C (configuration not stated) | 89.1* | -0.9
COc1ccccc1N1CCN(CCOc2ccc(Cl)cc2)CC1 | 6.8 | -2.0
Cn1c(C(=O)NCc2ccco2)cc2c1CCN(Cc1ccccc1)C2 | 48.3 | -1.3
Cc1nc2sccn2c1-c1csc(Nc2cccc(O)c2)n1 | 73.0* | -2.7
N#Cc1ccc(C#CCOC(=O)Nc2cc(Cl)cc(Cl)c2)cc1 | . | 6.3
CN(C)c1ccc(C=Nc2ccc3cc4ccc(N=Cc5ccc(N(C)C)cc5)cc4nc3c2)cc1 | 22.8 | .
CCOC1=NN(c2ccc([N+](=O)[O-])cc2)C(=O)/C1=C/c1ccc(Cl)cc1 | 34.0 | -2.4
CCC(=O)N1CCc2sc(S(=O)(=O)NCc3ccc(C)c(C)c3)cc2C1 | 19.9 | -4.9
O=C(O)/C=C/C(=O)Nc1ccccc1C#Cc1ccc(Br)cc1 | -10.0 | 1.2
CSc1ccc(NC(=O)N2CCc3nc[nH]c3C2)cc1 | 0.6 | -0.3
Cc1cc2[nH]c(C(=O)Nc3ccccc3Cl)c(CN3CCOCC3)c2s1 | 19.5 | 33.0
COc1cc2c(cc1OC)CN(Cc1cc(OC)c(OC)cc1[N+](=O)[O-])CC2 | 27.3 | 0.1
CCC1CN(C(=O)NCCC(C)C)c2ccccc2O1 (configuration not stated) | -21.5 | 0.0
COC(=O)c1c(O)ccc2c1CCCC2 | -8.2 | -6.2
Cc1[nH]n2c(=O)cc(-c3ccccc3)nc2c1-c1ccccc1 | 10.7 | -5.3
COc1ccc(NC(=O)Nc2cccc(C)n2)cc1 | -5.8 | 3.7
O=C(Nc1nc(-c2ccccc2)cs1)c1ccccc1 | -10.0 | -4.6
COc1ccc(-c2n[nH]c(C)c2Oc2ccccc2)c(O)c1OC | 48.2 | -6.9
SMILES | mHTT-CaM PPI inh | Pf apPOL block
COc1c(O)cc2c(c1O)C1OC(CO)C(O)C(O)C1OC2=O (configuration not stated) | . | -10.1
CCCCC1(CC(=O)Nc2ccc(F)cc2)C(=O)N(c2ccccc2)N(c2ccccc2)C1=O | 98.0* | -1.4
Cc1cccc(C(=O)Nc2c3c(nn2-c2ccc([N+](=O)[O-])cc2)CSC3)c1 | 19.0 | -6.0
Cc1ccc(NC(=O)N2CCC3(CC2)Nc2cc(F)ccc2-n2cccc23)cc1C | 54.3* | 31.5
CN(Cc1ccccc1)C(=O)C1CC(=O)N(CCc2c[nH]c3ccc(Cl)cc23)C1 (configuration not stated) | 61.7* | 4.6
Cc1cc([N+](=O)[O-])ccc1S(=O)(=O)N1CC2C3C=CC(C3)C2C1 (configuration not stated) | 17.0 | 5.0
CSc1nc(-c2ccccc2)nc2c1CCCC2 | -25.0 | -4.9
Nc1cc(S(=O)(=O)O)c(N)c2c1C(=O)c1ccccc1C2=O | . | 31.2
CCN(C)c1nc(-c2cccc(F)c2F)c2c(N)n(-c3cccc(F)c3)nc2n1 | 35.4 | -2.3
COc1ccccc1C=C1SC(=S)N(C(CC(=O)O)C(=O)O)C1=O (configuration not stated) | 6.1 | -12.1
COc1cccc(CNc2ncccn2)c1OC | 3.6 | -1.6
CCOC(=O)C1CCN(Cc2cc(=O)oc3c(C)c(O)ccc23)CC1 | 3.8 | -4.7
COc1ccc(C2CC(=O)C3=C(C2)Nc2ccccc2NC3c2ccc(N(C)C)cc2)cc1OC (configuration not stated) | 52.0* | 0.4
COc1cc(/C=C2/SC(=N)NC2=O)ccc1OCc1ccccc1 | 28.0 | 0.9
O=C(Nc1cccc(Cl)c1)c1ccc(F)c(S(=O)(=O)NC2CCCC2)c1 | -1.0 | 0.3

High-throughput results deposited in PubChem BioAssay by University of Kansas High Throughput Screening Laboratory.
